# Screening data deposited in PubChem by The Scripps Research Institute Molecular Screening Center.
# CHO-K1 Ca ag – M1 agonist counterscreen hit in parental CHO-K1 cells; activation, % at 3 µM; Fluo-8 calcium fluorescence; scaled to maximal ATP response, vehicle zero; 0.48% of 360,000 active; in the data active = activation above about 15%;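 also: untransfected CHO-K1 host cells lacking M1 receptor as counterscreen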
# M1 PAM – human CHRM1 positive allosteric modulation; P11229; CHO-K1 hM1, Fluo-8 calcium fluorescence, ACh EC20; 0% = ACh EC20, 100% = maximal ACh; activation, % at 3 µM; 0.088% of 360,000 active; in the data active = activation above about 19%, passing the limit was not always enough
# CHO-K1 Ca antag – M1 antagonist counterscreen hit in parental CHO-K1 cells; 0.6% of 360,000 active; AID 602250; ATP-induced calcium, Fluo-8 fluorescence; inhibition, % at 3 µM;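 active = inhibition above a per-plate cutoff, the plate's mean sample inhibition plus 3 SD, cut at about 24% in these data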
# M1 antag – antagonists of human M1 muscarinic receptor. CHO-K1 hM1, Fluo-8 calcium fluorescence, ACh EC80 antagonist. inhibition, % at 3 µM. 1.3% of 360,000 active. AID 588852;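 active = percent inhibition above its own plate's cutoff, namely the mean of that plate's compound wells plus 3 SD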;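 also: peak over basal fluorescence ratio during 140 s after agonist addition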
# M1 ag – agonists of human M1 muscarinic receptor | CHO-K1 hM1, Fluo-8 calcium fluorescence, agonist mode; 0% DMSO, 100% acetylcholine EC100 | 0.33% of 360,000 active | activation, % at 3 µM;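 active = activation above the run's mean compound activation plus 3 SD, cut at about 16% in these data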;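 also: peak over basal fluorescence ratio within a 140 s kinetic read after compound addition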
# M1 PAM parental – M1 PAM counterscreen hit in parental CHO-K1 cells; AID 602247; activation, % at 3 µM; 0.02% of 360,000 active; ATP EC20, Fluo-8 calcium fluorescence; 0% at ATP EC20, 100% at ATP max;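 active = activation above the run cutoff, the mean activation of all test compounds plus 3 SD, cut at about 40% in these data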;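 also: peak over basal fluorescence ratio in a 140 s read after ATP addition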
# Numbers stand for hits; 0 = inactive. Rows were chosen to be rich in hits. Some 2.3% of all compounds tested hit in one or more screens of this group.
SMILES,CHO-K1 Ca ag,M1 PAM,CHO-K1 Ca antag,M1 antag,M1 ag,M1 PAM parental
COc1ccc(-n2nnnc2C(c2cccc(OC)c2OC)N2CCC(n3c(=O)[nH]c4ccccc43)CC2)cc1 (stereo unspecified),0,0,0,0,22.9,0
COC(=O)C1=C(c2ccc(C(C)=O)cc2)C[C@@H]2CC[C@H]1N2C(=O)NC1Cc2ccccc2C1,0,0,0,0,0,0
C[N+]1([O-])[C@@H]2CC(OC(=O)[C@H](CO)c3ccccc3)C[C@H]1[C@@H]1O[C@@H]12 (stereo partly specified),0,0,0,99.8,0,0
COC(=O)C1=C(c2ccccc2)C[C@@H]2CC[C@H]1N2C(=O)NC1CCCCC1,0,0,0,0,0,0
CC(C)Nc1ccc(Nc2ccccc2)cc1,0,0,0,53.3,0,0
CCC1CCCCN1CC(=O)c1ccc(OC(F)F)cc1 (stereo unspecified),0,0,0,0,0,0
C#CC[N+]1(C)[C@@H]2CC(OC(=O)C(CO)c3ccccc3)C[C@H]1C(O)C2 (stereo partly specified),0,0,0,100.7,0,0
